# Test results taken from PubChem BioAssay (NCI).
# Compounds without any hit were thinned out: in the full panel of roughly 83,000, 20% have a hit.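 Cell lines were cultured in 96-well plates, exposed to a single compound concentration, and assessed for percent growth 48 hours later.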 Active and inactive are the calls of the source. The calls were made as follows: active = growth percent below 10; inactive = the rest.
# Test system: SR leukemia
# Test: NCI-60 one-dose screen, 48 h (100 = growth as untreated, 0 = no growth, -100 = all killed)
# Conditions: 10 µM unless noted
row,Compound,growth
1,COC(=O)Cc1cc(COC(C)=O)ccc1C,75.4% (inactive)
2,Cc1ccc(/C=N/NC(N)=S)s1,97.3% (inactive)
3,Cc1cc(=O)n(Nc2ccccc2)c(O)c1C#N,88.9% (inactive)
4,CN(C)c1ccc(O)c2c1CC1CC3C(N(C)C)C(=O)C(C(N)=O)=C(O)C3(O)C(=O)C1=C2O (centres undefined),24.1% (inactive)
5,C/C(=N\N=C(/C)c1cccc([N+](=O)[O-])c1)c1cccc([N+](=O)[O-])c1,86.4% (inactive)
6,CC(=O)c1ccc(C)cc1,112% (inactive)
7,CCNC(=O)Oc1ccc[nH]c1=O,76.4% (inactive)
8,Cc1nc(C)c(C(=O)O)cc1C(=O)O,100% (inactive)
9,CC(=O)OCC1OC(n2cnc3c(=S)nc(N)[nH]c32)C(OC(C)=O)C1OC(C)=O (centres undefined),12.9% (inactive)
10,CCOC(=O)CNC,93.2% (inactive)
11,COC1CC(OC(=O)c2ccc([N+](=O)[O-])cc2)C(COC(=O)c2ccc([N+](=O)[O-])cc2)O1 (centres undefined),85.9% (inactive)
12,Nc1cccc2cccc(O)c12,58.5% (inactive)
13,CC(CCC#N)(CCC#N)C(=O)c1ccccc1,104% (inactive)
14,O=[N+]([O-])c1c(Cl)ncnc1Cl,96% (inactive)
15,NS(=O)(=O)c1cc(=O)[nH]c(=O)[nH]1,135% (inactive)
16,COc1ccc2c(Cl)cc(NC(=O)Nc3c(C)cccc3C)nc2c1,63.4% (inactive)
17,Cc1nc(O)cc(=O)[nH]1,114% (inactive)
18,Cc1ccc(C)c2c1CCC2=O,132% (inactive)
19,O=C(OC1CCCC1)c1ccccc1Cl,104% (inactive)
